Experimental data taken from PubChem BioAssay AID1578 (Sanford-Burnham Center for Chemical Genomics, 2009).
The campaign covered roughly 290,000 compounds. About 3,000 (1%) were called active. The sample as a whole holds a higher share of actives than the screen did. Unmarked numbers belong to inactive results. Cut-off read from the data, not from the text of the source: active = inhibition mostly above about 36% (no sharp cut-off); inactive = mostly below about 34%.

Experiment: NOD1 signaling inhibitors, primary screen, cell-based, luminescence, uHTS (AID 1578);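 note: HEK-293T reporter cells stimulated with the NOD1 agonist gamma-tri-DAP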
Settings: NOD1-driven NF-kB luciferase reporter cells, at 4 µM, stronger effect = higher value

| Compound | inhibition |
| --- | --- |
| CC(C)(C)C1CCC(=NNC(=S)Nc2cccnc2)CC1 (stereo unspecified) | -17.4% |
| Cc1cc(C)c(S(=O)(=O)Nc2ccncc2)cc1C | -25.9% |
| N#C/C(=C(/O)COC(=O)c1ccc(O)cc1)c1nc2ccccc2[nH]1 | -5.6% |
| CC(C)NC(=O)NC(=O)COC(=O)c1cc[n+]([O-])cc1 | -6.6% |
| Cc1cc(S(=O)(=O)Nc2ccc3cn[nH]c3c2)c(C)cc1Cl | -20.3% |
| COc1ccc2c(CC(=O)Nc3ccccc3N3CCOCC3)coc2c1 | 16.3% |
| COC(=O)c1sccc1NC(=O)CSc1ccccc1NS(=O)(=O)c1ccc(Cl)cc1 | 44.2% |
| CCc1nnc(NC(=O)C2CCN(c3cnccn3)CC2)s1 | -4.1% |
| COc1ccc(NC(=O)CSc2ccc(-c3sc(C)nc3C)nn2)cc1 | -17.2% |
| COc1cccc(CNC(=O)CCC2CCCN(C(=O)Cc3ccccc3F)C2)c1 (stereo unspecified) | -26.2% |
| O=C(C[n+]1cc(Br)cc(Br)c1)c1ccc(Cl)cc1 | -7.2% |
| Cc1ccccc1NC(=O)CC1SCCNC1=O (stereo unspecified) | 11.3% |
| Cc1ccc(S(=O)(=O)Oc2ccc(/C=C(/NC(=O)c3ccccc3)C(=O)NCCCC(=O)O)cc2)cc1 | -18.3% |
| Cc1ccc(-c2ccc(/C=C3\C(=O)ON=C3c3ccccc3)o2)c([N+](=O)[O-])c1 | 70.5% (active) |
| COc1cccc(C(=O)N2CCN(C(=O)C3CC3)CC2)c1 | -26.7% |
| CCN1C(=O)N(S(=O)(=O)C(F)(F)F)[C@@H](c2ccccc2)C(C(=O)OC)=C1C | 0.6% |
| CCCSc1nsc(NC(=O)Nc2ccc(F)cc2F)n1 | 43% |
| O=C(COC(=O)COc1ccccc1[N+](=O)[O-])Nc1ccccc1Br | 9.3% |
| Cc1cc(NC(=O)CCCS(=O)(=O)c2nc(-c3cccs3)cc(C(F)(F)F)n2)no1 | 91% (active) |
| COc1cc(/C=N\NC(=O)c2ccc(-c3ccccc3)cc2)ccc1OCC(N)=O | -24.5% |
| Cc1ccc(C(=O)c2ccc(O)cc2)cc1C | -29.5% |

| Compound | inhibition |
| --- | --- |
| O=C(NNC(=S)Nc1ccccc1C(F)(F)F)C1CC1 | -0.9% |
| COc1ccc(NC(=O)c2cc(-c3cc(OC)c(OC)c(OC)c3)nc3ccccc23)cc1OC | 43.8% |
| Cc1ccc(C(C)C)c(OC/C(O)=C(\C#N)c2nc3ccccc3[nH]2)c1 | 36.3% (active) |
| CCCC(c1nnnn1C(C)(C)C)N1CCN(c2ccccc2)CC1 (stereo unspecified) | -12.7% |
| CCOc1cc2[nH]c(=O)n(CCCN3CCCC3=O)c(=O)c2cc1OCC | 0.4% |
| CCN(CC)c1ccc(C(=O)NC(=S)N2CCN(Cc3ccc4c(c3)OCO4)CC2)cc1 | -0.4% |
| Cc1ccc(C2=C(O)c3ccccc3C(=O)C2=O)cc1 | -31.4% |
| O=C(O)c1c2c(nc3ccccc13)/C(=C/c1ccc(O)cc1)CCC2 | -23.9% |
| COc1ccc(C2CC(c3ccc4ccccc4c3OC(C)=O)=NN2C(C)=O)cc1 (stereo unspecified) | -2.5% |
| Cc1ccc(CNC(=O)Cc2ccc(-n3cccc3)cc2)cc1 | -32.1% |
| CCn1cc(C(=O)NCC(OC)OC)c(=O)c2cc(S(=O)(=O)N(C)C3CCCCC3)ccc21 | 59% (active) |
| COc1cc(Cl)ccc1OCc1cc(C(=O)N(C)Cc2cccc3cnccc23)no1 | 11.4% |
| O=S(=O)(c1ccc(F)cc1)N1CCn2c(nc3ccccc32)C1 | -11.7% |
| C=CCn1c(COc2ccccc2-c2ccccc2)nnc1SCC(=O)NC(=O)NCc1ccco1 | -0.2% |
| Cc1cc(NC(=O)Nc2cccc(C(F)(F)F)c2)no1 | -7.7% |
| Cc1ccsc1/C=N/Nc1ccc(C(=O)O)cc1 | -2.3% |
| O=C(COC(=O)C12CC3CC(CC(C3)C1)C2)Nc1ccccc1F | -23.3% |
| CC(=O)C(C)n1c(CN2CCN(C(=O)c3ccco3)CC2)nc2c1c(=O)n(C)c(=O)n2C (stereo unspecified) | -0.4% |
| O=C1CCCN1CCCNC(=S)Nc1ccc(Cl)cc1Cl | -41.9% |
| CCN1CCN(S(=O)(=O)c2cc(OCC(=O)NC3CCCCC3)c(C)cc2Cl)CC1 | 26.3% |
| CCOC(=O)/C(=C\c1cccc(O)c1)c1nc2sc(C)c(C)c2c(=O)[nH]1 | 105% (active) |

| Compound | inhibition |
| --- | --- |
| COc1ccccc1N/C(N)=N/c1nc(CSc2ccc(C)cc2)cc(=O)[nH]1 | 53% (active) |
| Cc1[nH]c2ccccc2c1C(=O)CSC(=S)N1CCOCC1 | 3.9% |
| N#Cc1c(N)nc(Sc2ccc(Cl)cc2)c(C#N)c1-c1ccccc1Cl | 83.1% (active) |
| Cc1ccc2sc(NNC(=O)c3cc(-c4cccs4)nc4ccccc34)nc2c1C | -36.7% |
| CCc1ccc(-c2nn(-c3ccccc3)cc2C2SCC(=O)N2Cc2ccco2)cc1 (stereo unspecified) | 11.4% |
| CCOC(=O)C1CCN(CC(O)COCc2cccs2)CC1 (stereo unspecified) | -28.2% |
| COc1cccc(Nc2nc(N)nc(CCl)n2)c1 | -7.5% |
| CC1CCN(CC2C(=O)O[C@@H]3C[C@@]4(C)CCC[C@H](C)C4=C[C@H]23)CC(C)(C)C1 (stereo partly specified) | 15.4% |
| CC(C)c1ccc2c(c1)c(SC(C)(C)C)c(CC(C)(C)C(=O)O)n2Cc1ccc(Cl)cc1 | 37.3% (active) |
| COc1ccc(OCc2cc(C(=O)N(C)Cc3nnc(C)o3)no2)c(Cl)c1 | -5.8% |
| O=C(N/N=C/c1ccc(OCc2ccccc2)cc1)c1ccncc1 | -35.1% |
| Nc1nc2ccccc2n1C(=O)c1ccccc1 | -26.6% |
| c1ccc(CN=C2NN=C(c3cc4ccccc4o3)CS2)cc1 | -43% |
| CC1(C)CC(=O)C(C2=NC(C)(C)Cc3ccccc32)=C(O)C1 | -9.1% |
| CCOC(=O)/C(C#N)=C\C1=C(N2CCOCC2)CC(C)(C)OC1 | -33.6% |
| CCOc1cc(Br)cc(C(c2c(C(=O)O)[nH]c3ccccc23)c2c(C(=O)O)[nH]c3ccccc23)c1O | 18% |
| COc1ccccc1OC(=O)Cc1cccc2ccccc12 | 63.8% |
| Clc1ccc(-c2nc(-c3ccccn3)no2)cc1Cl | -69.5% |
| Cc1c(C(=O)Nc2ccc3c(c2)OCCO3)sc2nc(-c3ccccc3)cn12 | 79.1% (active) |
